Bioassay records: PubChem BioAssay, National Center for Advancing Translational Sciences (NCATS)
Compounds with a hit are over-represented: about 2.4% of the library has one in this group of screens.
POLK inh = qHTS for Inhibitors of Polymerase Kappa | DNA polymerase kappa (Homo sapiens), Q9UBT6 | Potency, µM (titrated, usually from 107 µM), hits mostly inhibitors | 400,000 tested, 0.53% active | purified Pol kappa, fluorescent DNA synthesis assay, 10 min
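Fluorescent qHTS in 1536-well format: enzyme (10 nM) and compound sat 15 min at room temperature before 50 nM substrate (final) was added. Signal taken at 0 and 10 min; no-enzyme buffer wells were negative controls.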
WRN inhibitor = qHTS for Inhibitors of WRN Helicase; Bifunctional 3'-5' exonuclease/ATP-dependent helicase WRN (Homo sapiens), Q14191; WRN helicase unwinding, fluorescent forked duplex, kinetic; Potency, µM (highest dose often 114 µM), actives largely listed as inhibitors; 360,000 tested, 0.46% active; AID 651768, 2012; also: nearly all actives have a fitted effect of over 55% in size
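Fluorescence dequenching readout, ex 525 nm/em 598 nm, kinetic mode: forked duplex DNA (100 nM final) with adjacent fluorophore and quencher unwound by WRN (20 nM final) with 2 mM ATP. Compound preincubation 15 min, room temperature.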
POLI inh = qHTS for Inhibitors of Polymerase Iota; DNA polymerase iota (Homo sapiens), Q9UNA4; Pol iota fluorescent replication assay, 10 min; Potency, µM (top dose mostly 115 µM), actives largely listed as inhibitors; 390,000 tested, 1% active
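Fluorescent replication assay read twice, at 0 min and 10 min after adding 50 nM (final) substrate. Enzyme (10 nM) and compounds were first incubated 15 min at room temperature; enzyme-free buffer wells were negative controls.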
POLB inh = qHTS Assay for Inhibitors of DNA Polymerase Beta; P06746; Pol beta primer extension/strand displacement, fluorescence kinetic; Potency, µM (top dose mostly 114 µM), actives largely listed as inhibitors; 340,000 tested, 1.3% active
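Pol beta (10 nM) and compounds were preincubated 15 min at room temperature, then 50 nM substrate (final) started primer extension/strand displacement. Reads were taken at 0 and 10 min; concentration-response data were fitted to a four-parameter Hill equation.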
FEN1 inhibitor = qHTS Assay for the Inhibitors of Human Flap endonuclease 1 (FEN1). P39748. Recombinant FEN1 flap cleavage, fluorescence, 15 min. Potency, µM (highest dose often 114 µM), actives largely listed as inhibitors. 390,000 tested, 0.35% active; also: nearly all actives have a fitted effect of over 65% in size
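Enzyme 10 nM, 15 min RT preincubation with compound; start with substrate 50 nM final; reads at 0 and 15 min; qHTS titration, four-parameter Hill fit.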
POLH inh = qHTS for Inhibitors of Polymerase Eta | 390,000 tested, 1.2% active | AID 588591, 2011 | DNA polymerase eta (Homo sapiens), Q9Y253 | Potency, µM (top dose mostly 114 µM), hits mostly inhibitors | recombinant Pol eta, fluorescent DNA replication assay
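Pol eta (10 nM) was preincubated with compounds for 15 min at room temperature, after which fluorescent replication substrate (50 nM final) was added to start the reaction. Fluorescence was read kinetically at 0 and 10 min.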
Numbers stand for hits; [ ] = another dose, or the depositor's remark. Calls follow the shape of the dose curve; as a rule, active = well fitted curve in the direction sought with a large enough effect; inconclusive = small, poorly fitted or top-dose-only effect, or another doubt; inactive = no such curve, though single readings can be large; an effect the other way counts as inactive or inconclusive.

`c1ccc(CCc2ccccc2-c2nc(-c3cccnc3)no2)cc1` gave POLK inh inactive, WRN inhibitor inactive, POLI inh inactive, POLB inh inactive, FEN1 inhibitor inactive and POLH inh inactive.
Screening CC(=O)NC(=S)Nc1ccc(NC(=S)NC(=O)/C=C/c2ccco2)cc1 returned POLK inh inactive, WRN inhibitor inactive[11.6 µM], POLI inh 32µM, POLB inh inconclusive, FEN1 inhibitor inactive and POLH inh inconclusive.
O=C(Nc1cccc(C(F)(F)F)c1)c1ccc2nc(-c3ccco3)c(-c3ccco3)nc2c1 was read as POLK inh 44.7µM, WRN inhibitor 25.1µM, POLI inh 15.8µM, POLB inh 10µM, FEN1 inhibitor inconclusive and POLH inh 8.91µM.
For N#CC1=C(S)N(c2ccccc2)C(c2ccc(-c3ccccc3Cl)o2)NC1=O (centres undefined) the results were POLK inh inactive, WRN inhibitor inactive, POLI inh inactive, POLB inh inactive, FEN1 inhibitor inactive and POLH inh 44.7µM.
`Cc1ccc(CN(C)CC(=O)Nc2ccccc2C(=O)NC2CC2)o1` gave POLK inh inactive, WRN inhibitor inactive, POLI inh inactive, FEN1 inhibitor inactive and POLH inh inactive.
Screening CC1CC=CC2C1C(=O)N(Cc1ccccc1)C2c1ccc2ccccc2c1-c1ccc(N(C)C)cc1 (centres undefined) returned POLK inh inactive, POLI inh inactive and FEN1 inhibitor inactive.
COc1cccc(/C=N/NC(=O)c2cc(-c3ccccn3)nc3ccccc23)c1O was read as POLK inh inactive, WRN inhibitor inactive, POLI inh inactive, FEN1 inhibitor inactive and POLH inh inactive.
`COc1ccc(/C=N/Nc2ncc(-c3ccccc3)cn2)c(OC)c1` gave POLK inh inactive, WRN inhibitor inactive[11.6 µM], POLI inh 25µM, POLB inh inconclusive, FEN1 inhibitor inactive and POLH inh inactive.
CC1CCC2C(C1)OS(=O)(=O)NC2(C)C (centres undefined) was read as POLB inh inactive.
Screening COc1ccc(-c2coc3cc(O)ccc3c2=O)c(O)c1O returned POLK inh 1.8µM.
Screening CCOC(=O)c1c(-c2ccco2)csc1NC(=O)CSc1nnc(N)s1 returned POLK inh inconclusive, WRN inhibitor inactive, POLI inh 35µM, POLB inh 28µM, FEN1 inhibitor inactive and POLH inh inconclusive.
Screening O=C(NCc1nc2ccccc2[nH]1)c1ccc(S(=O)(=O)N2CCCC2)cc1 returned POLK inh inactive, WRN inhibitor inactive, POLI inh inactive, POLB inh inactive, FEN1 inhibitor inactive and POLH inh inactive.
`Oc1cccc(/C=N/N2CCCCC2)c1O` gave POLK inh inactive, WRN inhibitor inactive, POLI inh inconclusive, POLB inh inconclusive, FEN1 inhibitor inactive and POLH inh inactive.
For N/C(=N\OC(=O)c1ccc(Br)cc1)c1cccc([N+](=O)[O-])c1 the results were POLK inh inactive, WRN inhibitor inactive, POLI inh inconclusive, POLB inh 17.8µM, FEN1 inhibitor inactive and POLH inh inactive.
`Clc1nc(-c2ccccc2)c2ccccc2n1` gave POLK inh inactive, WRN inhibitor inactive, POLI inh inactive, POLB inh inactive, FEN1 inhibitor inactive and POLH inh inactive.
Screening COCCNC(=O)c1c[nH]n2c(=O)cc(C3CCN(C(=O)OC(C)(C)C)CC3)nc12 returned POLK inh inactive, WRN inhibitor inactive, POLI inh inactive, POLB inh inactive, FEN1 inhibitor inactive and POLH inh inactive.
